# From PubChem BioAssay
# Records with an inconclusive call do not appear. Activity calls are given as the source filed them.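 Rule for the calls, unless noted: active = viability at or below 10% of carrier control in both of two separate runs; inconclusive = viability at or below 10% in only one of the two runs; inactive = the rest.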
# Tests used:
# [1] = Her2 expression decrease, cell viability multiplex – SKBR3 breast tumor cells, AlphaScreen, ATP viability, primary screen (AID 461;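 active = Her2 level under about 52% in both replicate screens, with viability over 70% of control, limit read from the data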;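 for Her2 level: lower value means less Her2 protein in the cells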;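 for viability: percent of carrier control wells set as 100% viability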); conditions: SKBR3 Her2 protein level, 18-24 h, measured here: SKBR3 viability, ATP luminescence, at 10 µM
# [2] = target: Receptor tyrosine-protein kinase erbB-2 (Homo sapiens) (UniProt P04626); assay: as above; conditions: 18-24 h, at 10 µM, stronger effect = lower value
# [3] = reduced viability of SK-BR-3 breast cancer cells – cell-based, 24 h, human, pilot screen (AID 572); conditions: SK-BR-3 viability, CellTiter-Glo luminescence, at 10 µM, stronger effect = lower value;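 note: compound exposure lasted between 18 and 24 h rather than exactly 24 h; 100% = carrier-treated control wells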
# [4] = HUVEC growth inhibition – cell-based, human, primary screen (AID 575;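 active = viability at or below 30% in both replicate assays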;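 note: 100% = median of untreated cell wells with 0.1% DMSO on each plate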); conditions: HUVEC proliferation, CellTiter-Glo luminescence, 72 h; at 10 µM; stronger effect = lower value
# [5] = H69AR cell proliferation blockers – human, duplicate replicates, primary screen (AID 580;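 active = viability at or under a set limit in both replicates, limit being median viability minus 3 SD, cut at about 48% in these data, passing the limit was not always enough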;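 note: 100% = mean luminescence of untreated wells and 0% = no signal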); conditions: H69AR lung tumor cells viability, ATP luminescence, 72 h; at 10 µM; stronger effect = lower value
# [6] = MRP1 drug-resistance reversers in H69AR cells – cell-based, doxorubicin co-treatment, pilot screen (AID 601;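 active = viability loss from added drug above about 55%, and viability with drug at most 40%, in both replicates, limit read from the data, passing the limit was not always enough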); conditions: CellTiter-Glo, 72 h, at 10 µM; for differential viability (reversal): stronger effect = higher value
# [7] = yeast transport mutant growth inhibition pilot in 384-well plates, post-Golgi transport modulator project (AID 636; in the data active = inhibition above about 31%); conditions: absorbance 615 nm, about 18 h, stronger effect = higher value
# [8] = growth suppression of yeast trafficking mutant, preliminary HTS, modulators of trafficking downstream of Golgi apparatus project, 1536-format plate, OD 615 nm (AID 637; in the data active = inhibition above about 30%); conditions: yeast transport mutant growth, absorbance 615 nm, 18 h; stronger effect = higher value
# [9] = S. cerevisiae growth inhibition in permissive medium (OD615), pilot counter-assay for S. cerevisiae lifespan shortening project, permissive growth control (AID 705;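 active = growth inhibition above 25% in both replicates, a cutoff set 3 SD above the mean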); conditions: OD615, 24 h, at 10 µM, stronger effect = higher value
# [10] = S. cerevisiae growth inhibition in restrictive medium, OD615, pilot screen, restrictive growth control, yeast lifespan reduction project (AID 706;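 active = growth inhibition above a set limit, 3 SD over mean compound inhibition, in both replicates, cut at about 43% in these data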;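 note: modified DeaD lifespan yeast strain shifted to restrictive glucose medium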); conditions: OD615, 48 h, at 10 µM, stronger effect = higher value
# [11] = doxorubicin toxicity protection in MRP-1 cells – H69AR cells, CellTiter-Glo, duplicate, MRP-1 activator project, pilot screen (AID 807;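 active = viability increase at or above a cutoff of the median across tested compounds plus 3 SD, cut at about 8.5% in these data, passing the limit was not always enough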;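 note: compound pretreatment 18-22 h then 72 h combined with doxorubicin; 0% = doxorubicin alone and 100% = vehicle without doxorubicin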); conditions: H69AR viability with doxorubicin, CellTiter-Glo luminescence; at 10 µM; stronger effect = higher value
# [12] = viability of HCT116 without oncogenic beta-catenin – human colon tumor cells, pilot screen (AID 823;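 active = cell viability at or below a set limit in both duplicate runs, the limit being the all-compound median minus 4 SD, cut at about 23% in these data, passing the limit was not always enough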;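 note: 0% = wells killed by 20 µM Hyamine and 100% = untreated DMSO cell wells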); conditions: HCT116 beta-catenin knockout viability, CellTiter-Glo, 60 h; at 10 µM; stronger effect = lower value
# [13] = viability of PTEN-null HCT116 cells – cell-based, HCT116 clonal line, CellTiter-Glo, pilot screen (AID 824;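 active = viability at or below 27.92% in each of two runs, the all-compound median minus 4 SD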;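 note: 0% = 20 µM Hyamine control and 100% = vehicle cell control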); conditions: HCT116 PTEN-deleted viability, 60 h, at 10 µM, stronger effect = lower value
# [14] = RAM pathway blockade in budding yeast – dse1pr::URA3 reporter, 5-FOA selection, pilot screen (AID 869;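 active = inhibition over a set limit, the all-compound mean plus 3 SD, in both replicate runs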;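 note: 0% = DMSO wells with no growth and 100% = 10 µM 1-NA-PP1 with full growth; RAM network block rescues cells from 5-FOA so hits raise OD615 growth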); conditions: S. cerevisiae dse1pr::URA3 5-FOA growth, OD615, 2 d; at 10 µM; stronger effect = higher value; strain carries analog-sensitive mutant Cbk1 kinase
# [15] = RAM signaling pathway blockade in yeast – S. cerevisiae, Pdr1DBD-CYC8 efflux-inhibited sensitized strain, primary screen (AID 1298;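 active = RAM network inhibition above 8.4% in each of two replicates, 3 SD over the compound average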;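 note: 0% = DMSO untreated cells without growth and 100% = 10 µM 1-NA-PP1 full growth; higher means more yeast growth rescued from 5-FOA killing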); conditions: S. cerevisiae cbk1-as DSE1-URA3 strain, 5-FOA growth OD615, 2 d; at 50 µM; stronger effect = higher value
# [16] = H69AR cells + 2 uM doxorubicin, measured here: viability with 2 uM doxorubicin, stronger effect = lower value
# [17] = H69AR cells, compound alone cytotoxicity
# Receptor tyrosine-protein kinase erbB-2 (Homo sapiens), sequence (P04626 whole entry, looked up): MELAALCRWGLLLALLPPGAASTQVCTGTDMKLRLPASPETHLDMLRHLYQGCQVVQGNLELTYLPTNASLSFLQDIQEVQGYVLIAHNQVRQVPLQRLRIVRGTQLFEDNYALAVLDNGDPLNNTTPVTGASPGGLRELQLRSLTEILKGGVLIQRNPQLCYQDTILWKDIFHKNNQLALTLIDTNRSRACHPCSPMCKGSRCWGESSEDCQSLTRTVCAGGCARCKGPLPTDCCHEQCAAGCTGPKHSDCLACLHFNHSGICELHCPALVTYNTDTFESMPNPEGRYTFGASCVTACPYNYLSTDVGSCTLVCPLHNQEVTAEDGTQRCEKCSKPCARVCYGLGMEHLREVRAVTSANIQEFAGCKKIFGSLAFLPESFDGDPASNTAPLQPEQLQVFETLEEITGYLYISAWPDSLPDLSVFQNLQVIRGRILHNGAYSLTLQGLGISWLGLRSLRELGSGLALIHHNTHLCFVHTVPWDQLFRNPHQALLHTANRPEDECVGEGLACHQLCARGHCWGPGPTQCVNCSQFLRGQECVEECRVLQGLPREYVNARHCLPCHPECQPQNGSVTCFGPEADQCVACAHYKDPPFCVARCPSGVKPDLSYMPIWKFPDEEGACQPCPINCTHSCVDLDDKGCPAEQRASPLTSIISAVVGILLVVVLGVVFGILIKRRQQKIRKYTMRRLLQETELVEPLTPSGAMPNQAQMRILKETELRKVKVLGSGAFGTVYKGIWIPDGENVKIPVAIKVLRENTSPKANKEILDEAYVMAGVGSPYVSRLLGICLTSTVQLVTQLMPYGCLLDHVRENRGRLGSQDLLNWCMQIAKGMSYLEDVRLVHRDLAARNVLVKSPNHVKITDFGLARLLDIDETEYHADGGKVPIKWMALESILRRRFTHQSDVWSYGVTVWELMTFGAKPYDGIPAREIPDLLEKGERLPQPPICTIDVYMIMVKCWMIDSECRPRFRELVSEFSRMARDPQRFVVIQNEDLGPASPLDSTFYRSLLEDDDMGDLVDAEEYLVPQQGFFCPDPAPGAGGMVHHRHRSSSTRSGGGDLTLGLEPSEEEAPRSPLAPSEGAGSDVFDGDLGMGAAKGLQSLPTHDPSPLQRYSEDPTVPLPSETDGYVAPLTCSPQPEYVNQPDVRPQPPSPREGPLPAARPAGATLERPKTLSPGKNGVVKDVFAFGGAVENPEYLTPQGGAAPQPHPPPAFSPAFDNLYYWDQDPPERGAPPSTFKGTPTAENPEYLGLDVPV
SMILES,viability [1] [%],Her2 level [2],viability [3],viability [4],viability [5],differential viability (reversal) ([6]; H69AR cells + 2 uM doxorubicin),"viability [6, 16] [%]","viability [6, 17] [%]",inhibition [7],inhibition [8],growth inhibition [9],growth inhibition [10],viability increase [11],viability [12],viability [13],inhibition [14],RAM network inhibition [15]
COc1ccc(NS(=O)(=O)c2ccc(NC(C)=O)cc2)cc1OC,98.5,99% (inactive),98.5% (inactive),83.5% (inactive),94.5% (inactive),4.97% (inactive),89.5,94.5,2.69% (inactive),35.7% (active),0.65% (inactive),-9.44% (inactive),0.44% (inactive),85.4% (inactive),85.2% (inactive),1.85% (inactive),-1.59% (inactive)
O=C(NCc1ccc(F)cc1)c1cc2ccccn2n1,84,98.5% (inactive),84% (inactive),99% (inactive),98.2% (inactive),17.5% (inactive),80.6,98.2,-2.95% (inactive),4.5% (inactive),1.54% (inactive),3.24% (inactive),-0.54% (inactive),99% (inactive),89.8% (inactive),0.47% (inactive),1.1% (inactive)
COc1ccccc1NC1=C(C)C(=O)CC1,98,72% (inactive),98% (inactive),90.4% (inactive),88.7% (inactive),14.5% (inactive),74.1,88.7,-7.43% (inactive),-0.67% (inactive),-1.07% (inactive),-11.9% (inactive),-4.17% (inactive),75.4% (inactive),85.5% (inactive),1.62% (inactive),-0.26% (inactive)
CCc1nnc(NC(=O)COC(=O)CN2C(=O)c3ccccc3C2=O)s1,104,101% (inactive),104% (inactive),104% (inactive),109% (inactive),7.39% (inactive),101,109,-9.32% (inactive),-6.19% (inactive),2.25% (inactive),1.2% (inactive),-1.95% (inactive),96.8% (inactive),89.8% (inactive),0.785% (inactive),5.31% (inactive)
CC1(C)NC(=O)N(CC(O)COc2cccc(F)c2)C1=O (stereo not given),97,112% (inactive),97% (inactive),110% (inactive),101% (inactive),1.67% (inactive),99.8,101,3.73% (inactive),-1% (inactive),-3.19% (inactive),-1.89% (inactive),-0.02% (inactive),99.9% (inactive),97.9% (inactive),1.2% (inactive),1.81% (inactive)
CCOc1ccc(N2C(=O)CC(N3CC(C)OC(C)C3)C2=O)cc1 (stereo not given),97,93% (inactive),97% (inactive),100% (inactive),89.2% (inactive),-2.21% (inactive),91.4,89.2,-3.72% (inactive),1.33% (inactive),-17.2% (inactive),-10.4% (inactive),-1.01% (inactive),105% (inactive),98.8% (inactive),1.47% (inactive),2.33% (inactive)
CCOc1ccccc1NC(=O)CSc1nnc(Cc2cccn2C)n1-c1ccc(F)cc1,92.5,78.5% (inactive),92.5% (inactive),97.4% (inactive),79.9% (inactive),1.24% (inactive),78.6,79.9,-1.28% (inactive),-1.17% (inactive),5.28% (inactive),7.75% (inactive),-5.25% (inactive),75.5% (inactive),78.2% (inactive),1.11% (inactive),4.07% (inactive)
CN(C(=O)c1ccco1)c1nnc(C23CC4CC(CC(C4)C2)C3)s1,86,87% (inactive),86% (inactive),60.3% (inactive),75.9% (inactive),-0.595% (inactive),76.5,75.9,-3.73% (inactive),-0.83% (inactive),-8.84% (inactive),-8.94% (inactive),-7.07% (inactive),79.5% (inactive),66% (inactive),0.17% (inactive),5.35% (inactive)
O=C(CSc1nc2c(c(=O)n1-c1ccc(F)cc1)SCC2)NCC1CCCO1 (stereo not given),93.5,101% (inactive),93.5% (inactive),92.6% (inactive),105% (inactive),12% (inactive),92.6,105,-2.4% (inactive),-1.61% (inactive),-8.12% (inactive),-16.6% (inactive),-3.46% (inactive),98.2% (inactive),90.9% (inactive),1.46% (inactive),5.77% (inactive)
CC1CCc2nn(CC(=O)NCCCN3CCOCC3)cc2C1 (stereo not given),99.5,102% (inactive),99.5% (inactive),85.6% (inactive),90.5% (inactive),2.46% (inactive),88.1,90.5,-3.97% (inactive),-0.83% (inactive),7.55% (inactive),6.69% (inactive),-1.14% (inactive),104% (inactive),95% (inactive),3.4% (inactive),1.33% (inactive)
